OTUD3 inh = inhibitors of human OTUD3 deubiquitinase. inhibition, % at 25 µM. 47,000 tested, 0.7% active. purified OTUD3, Ub-rhodamine fluorescence, 2 h. OTU domain-containing protein 3 (Homo sapiens), Q5T2D3
USP30 block = inhibitors of human USP30 deubiquitinase. 47,000 tested, 5.3% active. purified USP30, Ub-rhodamine cleavage fluorescence. Ubiquitin carboxyl-terminal hydrolase 30 (Homo sapiens), Q70CQ3. inhibition, % at 25 µM. AID 1645860, 2021
USP28 inh = inhibitors of human USP28 deubiquitinase; Ubiquitin carboxyl-terminal hydrolase 28 (Homo sapiens), Q96RU2; purified USP28, Ub-rhodamine cleavage fluorescence, 30 min; inhibition, % at 25 µM; 47,000 tested, 3% active; AID 1645857, 2021
Target sequence (Q96RU2 whole entry, looked up): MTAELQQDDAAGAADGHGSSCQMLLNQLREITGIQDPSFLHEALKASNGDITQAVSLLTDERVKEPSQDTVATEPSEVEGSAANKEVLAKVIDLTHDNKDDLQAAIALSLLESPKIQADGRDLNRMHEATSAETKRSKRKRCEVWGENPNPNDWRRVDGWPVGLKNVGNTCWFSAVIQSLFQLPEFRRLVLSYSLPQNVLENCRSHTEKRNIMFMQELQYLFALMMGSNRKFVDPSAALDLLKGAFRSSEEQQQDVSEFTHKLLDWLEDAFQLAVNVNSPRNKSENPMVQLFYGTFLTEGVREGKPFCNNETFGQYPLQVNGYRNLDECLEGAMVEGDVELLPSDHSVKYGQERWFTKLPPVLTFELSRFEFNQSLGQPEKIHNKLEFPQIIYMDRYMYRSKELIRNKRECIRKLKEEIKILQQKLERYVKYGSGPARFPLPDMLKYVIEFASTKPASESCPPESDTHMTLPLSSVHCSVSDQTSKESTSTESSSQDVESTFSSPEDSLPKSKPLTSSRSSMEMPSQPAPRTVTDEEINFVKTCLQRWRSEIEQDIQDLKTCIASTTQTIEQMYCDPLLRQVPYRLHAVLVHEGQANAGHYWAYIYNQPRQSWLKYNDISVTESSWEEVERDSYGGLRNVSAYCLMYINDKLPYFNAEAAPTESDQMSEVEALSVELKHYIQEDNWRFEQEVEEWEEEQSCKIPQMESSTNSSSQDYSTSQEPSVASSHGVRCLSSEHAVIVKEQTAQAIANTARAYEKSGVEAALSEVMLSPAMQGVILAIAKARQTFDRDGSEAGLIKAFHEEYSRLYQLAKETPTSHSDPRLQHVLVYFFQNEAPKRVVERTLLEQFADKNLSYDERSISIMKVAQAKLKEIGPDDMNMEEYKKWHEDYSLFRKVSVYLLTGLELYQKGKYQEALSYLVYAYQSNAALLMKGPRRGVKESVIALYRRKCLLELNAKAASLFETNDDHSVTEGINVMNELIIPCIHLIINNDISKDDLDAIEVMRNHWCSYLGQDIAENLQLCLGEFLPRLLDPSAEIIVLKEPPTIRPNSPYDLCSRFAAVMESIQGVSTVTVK
USP17 inh = inhibitors of human USP17 deubiquitinase; Ubiquitin carboxyl-terminal hydrolase 17-like protein 5 (Homo sapiens), A8MUK1; purified USP17, Ub-rhodamine cleavage fluorescence, 3 h; inhibition, % at 50 µM; 47,000 tested, 6.5% active; AID 1645855, 2021
Numbers without * were called inactive. Rows were chosen to be rich in hits. Some 11% of all compounds tested hit in one or more screens of this group. Cut-off read from the data, not from the text of the source: active = inhibition above about 30%; inactive = the rest.

For COc1cc2nc(NC(=O)c3ccc(F)cc3Cl)sc(=O)c2cc1OC the results were OTUD3 inh 19.5, USP30 block 92.3*, USP28 inh 78.1* and USP17 inh 62.4*.
CC1Oc2ccccc2C(=O)N(CC(=O)c2ccc3c(c2)OCCO3)C1=O (centres undefined) was read as OTUD3 inh 12.9, USP30 block 23.0, USP28 inh 30.5* and USP17 inh 13.0.
Screening Cc1c(C(=O)C(=O)N2CC(C)CC(C)C2)c2ccccc2n1C (centres undefined) returned OTUD3 inh -3.4, USP30 block -3.5, USP28 inh -4.5 and USP17 inh -8.5.
Cc1ccsc1CNC(=O)Nc1ccc(C(F)(F)F)cc1 was read as OTUD3 inh 9.0, USP30 block 26.7, USP28 inh 16.2 and USP17 inh 43.2*.
COc1ccc(OC)c(/C=C/C(=O)N=c2sc3ccccc3n2C)c1 was read as OTUD3 inh 1.0, USP30 block -8.5, USP28 inh -3.2 and USP17 inh -3.5.
`CC(=O)N(C)CCc1noc(-c2[nH]c3ccc(C)cc3c2C)n1` gave OTUD3 inh -6.8, USP30 block -19.0, USP28 inh 0.4 and USP17 inh -5.9.
CCOc1cc(=O)c(C(=O)Nc2ccc(C#N)cc2)nn1-c1ccccc1 was read as OTUD3 inh -9.3, USP30 block 0.4, USP28 inh -9.9 and USP17 inh -2.7.
Screening CCc1nccn1-c1nccnc1C1CCCN(C(=O)c2cccnc2)C1 (centres undefined) returned OTUD3 inh 8.8, USP30 block 4.7, USP28 inh 0.0 and USP17 inh 2.3.
CC(=O)Nc1ccc(S(=O)(=O)NCCn2c(C)cc3ccccc32)cc1 was read as OTUD3 inh -39.8, USP30 block -162.2, USP28 inh -36.2 and USP17 inh 34.4*.
Screening COc1ccccc1-c1noc(C2CCCN2C(=O)Nc2cccc(C)c2C)n1 (centres undefined) returned OTUD3 inh 19.9, USP30 block 49.2*, USP28 inh 7.9 and USP17 inh 22.7.
Screening O=C(Cn1cc(S(=O)(=O)N2CCCCCC2)ccc1=O)Nc1ccc(F)cc1 returned OTUD3 inh -9.5, USP30 block -12.2, USP28 inh -15.1 and USP17 inh -12.0.
`Fc1ccc(C(CCNCc2ccccc2F)c2ccco2)cc1` (centres undefined) gave OTUD3 inh 14.9, USP30 block -23.4, USP28 inh 22.8 and USP17 inh 0.5.
COc1ccc(C)cc1NC(=O)CSc1nc(C)nc2c1oc1ccccc12 was read as OTUD3 inh 12.9, USP30 block 28.5, USP28 inh 9.5 and USP17 inh 51.5*.
COc1ccc(S(=O)(=O)Nc2c(C)c(C)cc3c2nc(C)n3Cc2cccc(C)c2)cc1 was read as OTUD3 inh 10.9, USP30 block 32.6*, USP28 inh 6.1 and USP17 inh 18.2.
For COc1ccc(S(=O)(=O)C(CNC(=O)c2cccc(Cl)c2)c2cccnc2)cc1 (centres undefined) the results were OTUD3 inh 3.7, USP30 block 1.1, USP28 inh 5.2 and USP17 inh 0.8.
COc1ccc(S(=O)(=O)Nc2nc3ccccc3nc2NCc2ccccc2)cc1 was read as OTUD3 inh -3.4, USP30 block -13.3, USP28 inh -0.4 and USP17 inh 4.2.
Screening NC(=O)c1cccc(OCCOc2ccccc2)c1 returned OTUD3 inh 0.2, USP30 block 48.6*, USP28 inh 15.1 and USP17 inh 24.1.
CC(Sc1nc2nn(-c3ccccc3)c(=O)c-2c2n1CCCCC2)C(=O)Nc1ccc(C#N)cc1 (centres undefined) was read as OTUD3 inh -1.1, USP30 block 33.1*, USP28 inh 16.0 and USP17 inh 0.0.
CCC1=C(c2ccc(C)cc2)S(=O)(=O)NC1=NCC(=O)NCc1ccccc1F was read as OTUD3 inh 9.7, USP30 block 27.2, USP28 inh 13.0 and USP17 inh 60.3*.
For COc1ccccc1CC(=O)Nc1cnc(-c2ccccc2)nc1 the results were OTUD3 inh 0.0, USP30 block -6.2, USP28 inh -1.8 and USP17 inh -12.9.
Screening CC(C)CCNC(=O)c1ccc2c(=O)nc3c(-c4ccccc4F)n[nH]n3c2c1 returned OTUD3 inh 6.2, USP30 block 2.9, USP28 inh 6.8 and USP17 inh 8.2.
`O=C(Nc1nc2c(ccc3ccccc32)s1)C1CCCC1` gave OTUD3 inh 9.7, USP30 block 34.3*, USP28 inh 29.0 and USP17 inh 14.2.
O=C(NCCc1ccc(Cl)cc1)C1CCN(C(=O)Cn2nnc3ccccc32)C1 (centres undefined) was read as OTUD3 inh 7.0, USP30 block 22.2, USP28 inh 9.5 and USP17 inh 4.7.
For O=C(NC1CC1)c1cc(-c2ccco2)nc2onc(-c3ccccc3)c12 the results were OTUD3 inh -2.8, USP30 block -131.3, USP28 inh -9.1 and USP17 inh 31.4*.
Screening COc1ccc(CNC(=O)c2cn3nc(OC)ccc3n2)cc1 returned OTUD3 inh -2.0, USP30 block 4.9, USP28 inh -6.7 and USP17 inh -1.1.
Cc1ccccc1[C@H]1C[C@@H](O)[C@@H](O)[C@@H]1NC(=O)c1cccc(C#N)c1 was read as OTUD3 inh 9.4, USP30 block 46.5*, USP28 inh 9.1 and USP17 inh 19.9.
Cc1cccc(NC(=O)Cn2c(-c3cnccn3)nc(C)c(C)c2=O)c1C was read as OTUD3 inh -0.9, USP30 block 75.9*, USP28 inh -0.5 and USP17 inh 37.5*.
Screening O=C(Nc1cccc(-c2ccc(N3CCOCC3)nn2)c1)c1ccc2ccccc2c1 returned OTUD3 inh -6.0, USP30 block -13.7, USP28 inh 4.1 and USP17 inh -3.0.
`CCN(CC)C(=O)c1nc2c(s1)CCN(C(=O)Cc1cccc(OC)c1)CC2` gave OTUD3 inh 17.3, USP30 block 20.4, USP28 inh 16.6 and USP17 inh 3.5.
`CC(=O)c1cccc(-n2c(=O)c3c4c(sc3n(CC(=O)OCc3ccccc3)c2=O)CN(C(C)=O)CC4)c1` gave OTUD3 inh -8.0, USP30 block -64.8, USP28 inh 1.1 and USP17 inh -12.0.
FC(F)(F)c1cccc(C2(c3nc(Cc4ccccc4)no3)CCOCC2)c1 was read as OTUD3 inh 10.7, USP30 block 0.0, USP28 inh 11.7 and USP17 inh 2.2.
`Cc1cccc(NC(=O)CNC(=O)c2ccc(-c3noc(C4CCCC4)n3)cc2)c1C` gave OTUD3 inh 1.4, USP30 block 34.6*, USP28 inh 1.8 and USP17 inh 31.6*.
COC(=O)COc1ccc(/C=N/NC(=O)c2ccc(CN3CCc4ccccc4C3)cc2)cc1 was read as OTUD3 inh -4.0, USP30 block 53.6*, USP28 inh 16.8 and USP17 inh 25.0.
`O=C1NC2(CCN(S(=O)(=O)c3ccc(F)c(F)c3)CC2)Nc2ccccc21` gave OTUD3 inh -6.0, USP30 block -12.5, USP28 inh -16.1 and USP17 inh -7.9.

Source: PubChem (Buhrlage Lab, Dana-Farber Cancer Institute and Novartis Institutes for BioMedical Research (Cambridge, Mass))
